Data on 5 sequences can be found in paper PMC11006913.

What all share (assay): PBM; 200 nM protein, PBS
Details in all cases: dsDNA, one strand shown

Assay [1] addresses HESX1 (Homo sapiens, UniProt Q9UBX0 95-180, R165K).
In assay [2] the target is SHOX (Homo sapiens, UniProt O15266 103-189).
For a further assay, the target named is ALX4 (Homo sapiens, UniProt Q9H161 200-286, Q225E).
Assay [3] deals with HESX1 (Homo sapiens, UniProt Q9UBX0 95-180).
The target in another assay is MSX2 (Homo sapiens, UniProt P35548 130-214, R199I).
Assay [4] has as its target ALX1 (Homo sapiens, UniProt Q15699 118-204, L144V).
The target in assay [5] is ALX3 (Homo sapiens, UniProt O95076 139-225, N203Q).
Assay [6] deals with SHOX (Homo sapiens, UniProt O15266 103-189, R173C).
The target in assay [7] is ALX1 (Homo sapiens, UniProt Q15699 118-204, L144R).
The target in assay [8] is ALX3 (Homo sapiens, UniProt O95076 139-225).
The target of assay [9] is PROP1 (Homo sapiens, UniProt O75360 56-141).
Assay [10] has as its target HESX1 (Homo sapiens, UniProt Q9UBX0 95-180, R109Q).
The target of assay [11] is PROP1 (Homo sapiens, UniProt O75360 56-141, R99H).
Assay [12] has as its target ALX3 (Homo sapiens, UniProt O95076 139-225, L168Q).
For assay [13], the target named is HESX1 (Homo sapiens, UniProt Q9UBX0 95-180, P111T).
The target of assay [14] is ALX3 (Homo sapiens, UniProt O95076 139-225, L168V).
Assay [15] has as its target PROP1 (Homo sapiens, UniProt O75360 56-141, F88S).
Assay [16] addresses HESX1 (Homo sapiens, UniProt Q9UBX0 95-180, F115L).
Assay [17] addresses ALX1 (Homo sapiens, UniProt Q15699 118-204).
Assay [18] concerns the target ALX3 (Homo sapiens, UniProt O95076 139-225, N203S).

SHOX (Homo sapiens, UniProt O15266 103-189, R173C), sequence (O15266 103-189 R173C): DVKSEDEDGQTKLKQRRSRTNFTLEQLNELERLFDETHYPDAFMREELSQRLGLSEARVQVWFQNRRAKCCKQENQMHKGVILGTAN
HESX1 (Homo sapiens, UniProt Q9UBX0 95-180, R165K), sequence (Q9UBX0 95-180 R165K): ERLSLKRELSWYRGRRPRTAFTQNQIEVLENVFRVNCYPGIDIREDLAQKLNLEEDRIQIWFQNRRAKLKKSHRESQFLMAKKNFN
HESX1 (Homo sapiens, UniProt Q9UBX0 95-180), sequence (Q9UBX0 95-180): as the sequence (Q9UBX0 95-180 R165K) above, with K71R counted along it
HESX1 (Homo sapiens, UniProt Q9UBX0 95-180, R109Q), sequence (Q9UBX0 95-180 R109Q): as the sequence (Q9UBX0 95-180 R165K) above, with R15Q, K71R counted along it
SHOX (Homo sapiens, UniProt O15266 103-189), sequence (O15266 103-189): as the sequence (O15266 103-189 R173C) above, with C71R counted along it
PROP1 (Homo sapiens, UniProt O75360 56-141, R99H), sequence (O75360 56-141 R99H): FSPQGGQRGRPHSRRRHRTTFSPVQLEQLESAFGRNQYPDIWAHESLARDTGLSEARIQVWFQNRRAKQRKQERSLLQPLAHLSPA
HESX1 (Homo sapiens, UniProt Q9UBX0 95-180, P111T), sequence (Q9UBX0 95-180 P111T): as the sequence (Q9UBX0 95-180 R165K) above, with P17T, K71R counted along it
HESX1 (Homo sapiens, UniProt Q9UBX0 95-180, F115L), sequence (Q9UBX0 95-180 F115L): as the sequence (Q9UBX0 95-180 R165K) above, with F21L, K71R counted along it
ALX3 (Homo sapiens, UniProt O95076 139-225, N203Q), sequence (O95076 139-225 N203Q): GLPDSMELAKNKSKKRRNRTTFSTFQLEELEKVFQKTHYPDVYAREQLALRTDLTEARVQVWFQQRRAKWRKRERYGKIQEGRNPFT
ALX3 (Homo sapiens, UniProt O95076 139-225), sequence (O95076 139-225): as the sequence (O95076 139-225 N203Q) above, with Q65N counted along it
MSX2, sequence (P35548 130-214 R199I): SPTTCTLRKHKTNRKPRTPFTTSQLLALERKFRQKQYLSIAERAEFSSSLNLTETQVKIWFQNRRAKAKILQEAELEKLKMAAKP
ALX3 (Homo sapiens, UniProt O95076 139-225, N203S), sequence (O95076 139-225 N203S): as the sequence (O95076 139-225 N203Q) above, with Q65S counted along it
PROP1 (Homo sapiens, UniProt O75360 56-141), sequence (O75360 56-141): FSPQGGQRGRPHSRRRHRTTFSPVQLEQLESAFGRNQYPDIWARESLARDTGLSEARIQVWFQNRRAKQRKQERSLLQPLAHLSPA
PROP1 (Homo sapiens, UniProt O75360 56-141, F88S), sequence (O75360 56-141 F88S): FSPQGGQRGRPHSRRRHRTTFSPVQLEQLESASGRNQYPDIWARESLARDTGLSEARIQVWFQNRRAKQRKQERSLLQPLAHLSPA
ALX4, sequence (Q9H161 200-286 Q225E): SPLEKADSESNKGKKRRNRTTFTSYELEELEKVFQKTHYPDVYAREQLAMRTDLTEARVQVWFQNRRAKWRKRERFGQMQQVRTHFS
ALX3 (Homo sapiens, UniProt O95076 139-225, L168Q), sequence (O95076 139-225 L168Q): as the sequence (O95076 139-225 N203Q) above, with L30Q, Q65N counted along it
ALX3 (Homo sapiens, UniProt O95076 139-225, L168V), sequence (O95076 139-225 L168V): as the sequence (O95076 139-225 N203Q) above, with L30V, Q65N counted along it
ALX1 (Homo sapiens, UniProt Q15699 118-204, L144V), sequence (Q15699 118-204 L144V): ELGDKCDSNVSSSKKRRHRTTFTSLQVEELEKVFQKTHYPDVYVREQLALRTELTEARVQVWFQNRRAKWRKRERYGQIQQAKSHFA
ALX1 (Homo sapiens, UniProt Q15699 118-204), sequence (Q15699 118-204): as the sequence (Q15699 118-204 L144V) above, with V27L counted along it
ALX1 (Homo sapiens, UniProt Q15699 118-204, L144R), sequence (Q15699 118-204 L144R): as the sequence (Q15699 118-204 L144V) above, with V27R counted along it

TAATTGAA: the binding signal with HESX1 [1] was 12.9 upbm affinity estimate (log intensity, higher = more binding, comparable within an allelic series); with SHOX [2] it was 12 upbm affinity estimate (log intensity, higher = more binding, comparable within an allelic series); with ALX4 it was 13.2 upbm affinity estimate (log intensity, higher = more binding, comparable within an allelic series); with HESX1 [3], 12.9 upbm affinity estimate (log intensity, higher = more binding, comparable within an allelic series); with MSX2, 12.5 upbm affinity estimate (log intensity, higher = more binding, comparable within an allelic series); with ALX1 [4], 11.6 upbm affinity estimate (log intensity, higher = more binding, comparable within an allelic series). Further, the binding signal in the assay with ALX3 [5] is 8.33 upbm affinity estimate (log intensity, higher = more binding, comparable within an allelic series); with SHOX [6] it was 9.58 upbm affinity estimate (log intensity, higher = more binding, comparable within an allelic series); with ALX1 [7], 11.3 upbm affinity estimate (log intensity, higher = more binding, comparable within an allelic series); with ALX3 [8], 12.5 upbm affinity estimate (log intensity, higher = more binding, comparable within an allelic series); with PROP1 [9] it was 11.5 upbm affinity estimate (log intensity, higher = more binding, comparable within an allelic series); with HESX1 [10], 9.18 upbm affinity estimate (log intensity, higher = more binding, comparable within an allelic series). The binding signal is 11.6 upbm affinity estimate (log intensity, higher = more binding, comparable within an allelic series) in the assay with PROP1 [11]; 10.6 upbm affinity estimate (log intensity, higher = more binding, comparable within an allelic series) with ALX3 [12]; 11.4 upbm affinity estimate (log intensity, higher = more binding, comparable within an allelic series) with HESX1 [13]; 10 upbm affinity estimate (log intensity, higher = more binding, comparable within an allelic series) in the assay with ALX3 [14]; 7.68 upbm affinity estimate (log intensity, higher = more binding, comparable within an allelic series) with PROP1 [15]; 7.71 upbm affinity estimate (log intensity, higher = more binding, comparable within an allelic series) in the assay with HESX1 [16]. Besides, the binding signal with ALX1 [17] is 12.3 upbm affinity estimate (log intensity, higher = more binding, comparable within an allelic series); with ALX3 [18], 8.47 upbm affinity estimate (log intensity, higher = more binding, comparable within an allelic series).

Regarding GACAATTA, the binding signal with HESX1 [1] is 11.7 upbm affinity estimate (log intensity, higher = more binding, comparable within an allelic series); with SHOX [2], 11.6 upbm affinity estimate (log intensity, higher = more binding, comparable within an allelic series); with HESX1 [3] it was 12 upbm affinity estimate (log intensity, higher = more binding, comparable within an allelic series); with MSX2 it was 12.7 upbm affinity estimate (log intensity, higher = more binding, comparable within an allelic series); in the assay with SHOX [6], 9.21 upbm affinity estimate (log intensity, higher = more binding, comparable within an allelic series); with HESX1 [10], 8.59 upbm affinity estimate (log intensity, higher = more binding, comparable within an allelic series). Further, the binding signal with PROP1 [11] was 10.8 upbm affinity estimate (log intensity, higher = more binding, comparable within an allelic series); in the assay with HESX1 [13], 10.4 upbm affinity estimate (log intensity, higher = more binding, comparable within an allelic series); with HESX1 [16], 7.41 upbm affinity estimate (log intensity, higher = more binding, comparable within an allelic series).

Turning to CTTGCGGC, the binding signal in the assay with HESX1 [1] was 6.55 upbm affinity estimate (log intensity, higher = more binding, comparable within an allelic series); with SHOX [2], 7.11 upbm affinity estimate (log intensity, higher = more binding, comparable within an allelic series); with HESX1 [3] it was 6.49 upbm affinity estimate (log intensity, higher = more binding, comparable within an allelic series); with SHOX [6] it was 7.22 upbm affinity estimate (log intensity, higher = more binding, comparable within an allelic series); in the assay with HESX1 [10] it was 6.47 upbm affinity estimate (log intensity, higher = more binding, comparable within an allelic series); with HESX1 [13], 6.52 upbm affinity estimate (log intensity, higher = more binding, comparable within an allelic series). The binding signal with HESX1 [16] was 6.53 upbm affinity estimate (log intensity, higher = more binding, comparable within an allelic series).

As for GAGGGGGC, the binding signal with HESX1 [1] is 6.47 upbm affinity estimate (log intensity, higher = more binding, comparable within an allelic series); with HESX1 [3] it was 6.37 upbm affinity estimate (log intensity, higher = more binding, comparable within an allelic series); with HESX1 [10], 6.41 upbm affinity estimate (log intensity, higher = more binding, comparable within an allelic series); in the assay with HESX1 [13], 6.44 upbm affinity estimate (log intensity, higher = more binding, comparable within an allelic series); with HESX1 [16] it was 6.41 upbm affinity estimate (log intensity, higher = more binding, comparable within an allelic series).

As to AATTAAGG, the binding signal with HESX1 [1] is 11.4 upbm affinity estimate (log intensity, higher = more binding, comparable within an allelic series); with SHOX [2], 11.7 upbm affinity estimate (log intensity, higher = more binding, comparable within an allelic series); in the assay with ALX4 it was 12.8 upbm affinity estimate (log intensity, higher = more binding, comparable within an allelic series); with HESX1 [3] it was 11.4 upbm affinity estimate (log intensity, higher = more binding, comparable within an allelic series); with ALX3 [5] it was 8.39 upbm affinity estimate (log intensity, higher = more binding, comparable within an allelic series); with SHOX [6], 9.49 upbm affinity estimate (log intensity, higher = more binding, comparable within an allelic series). For the same sequence, the binding signal in the assay with ALX3 [8] was 12.2 upbm affinity estimate (log intensity, higher = more binding, comparable within an allelic series); with PROP1 [9] it was 11 upbm affinity estimate (log intensity, higher = more binding, comparable within an allelic series); with HESX1 [10] it was 8.76 upbm affinity estimate (log intensity, higher = more binding, comparable within an allelic series); with PROP1 [11], 10.8 upbm affinity estimate (log intensity, higher = more binding, comparable within an allelic series); in the assay with ALX3 [12], 10.4 upbm affinity estimate (log intensity, higher = more binding, comparable within an allelic series); in the assay with HESX1 [13], 10.3 upbm affinity estimate (log intensity, higher = more binding, comparable within an allelic series). Besides, the binding signal with ALX3 [14] was 9.9 upbm affinity estimate (log intensity, higher = more binding, comparable within an allelic series); with PROP1 [15], 7.57 upbm affinity estimate (log intensity, higher = more binding, comparable within an allelic series); with HESX1 [16], 7.55 upbm affinity estimate (log intensity, higher = more binding, comparable within an allelic series); in the assay with ALX3 [18], 8.48 upbm affinity estimate (log intensity, higher = more binding, comparable within an allelic series).
